“And” between values parts separate entries of the source, which are not always exact repeats. Equal values may be shown once. The source made the active and inactive calls.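 The calls were made as follows, unless noted: active = compounds whose cell count with miR-34 switched on is under 0.7 times the count with it off; inactive = the rest.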 Residues, ends and D or L forms follow the SMILES beside them.
How the values were obtained:
[1] = EMT-state selective cytotoxicity in co-culture – imaging, PC-3E GFP, TEM4-18 mCherry, primary screen (AID 1345086;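 active = compounds killing one labelled cell type while sparing the other, by normalised counts and ratio limits, not self-fluorescent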;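 as to all read-outs here: cells exposed to compound for 72 h before imaging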;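 as to red/green cell ratio (normalised): normalised mesenchymal count divided by normalised epithelial count so high means epithelial killing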); details: PC-3E GFP / TEM4-18 mCherry co-culture, imaging cell counts, at 1 µM; for red/green cell ratio (normalised): actives lie on both sides, counts scaled to control wells, 1 = unselective
[2] = viability loss with induced miR-34 in A549 – imaging, A549 dox-inducible miR-34, nuclei and caspase counts, primary screen (AID 1347080); details: A549 miR-34 inducible, Hoechst nuclei count, 48 h
[3] = MELAS cybrid and Rieske KO viability enhancers – cell-based, MELAS cybrids, Rieske KO mouse fibroblasts, CellTiter-Glo, primary screen (AID 1508586;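 active = mean z-score across replicates of 1.96 or higher in either the MELAS or the Rieske mutant cell line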;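 also: z relative to plate mean and SD of compound and empty wells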); details: low glucose
[4] = target: NAD(+) hydrolase SARM1 (Homo sapiens) (UniProt Q6SZW1); experiment: blocking NAD cleavage by SARM1 SAM-TIR – cell lysate, NAD-Glo luminescence (AID 1508614;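 active = compound whose remaining NAD level is above about 45 nM, limit read from the data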;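 also: higher remaining NAD means stronger inhibition of SARM1 NADase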); details: SAM-TIR HEK293T lysate NADase, at 1 µM, stronger effect = higher value
Sequence of NAD(+) hydrolase SARM1 (Homo sapiens) (Q6SZW1 whole entry, looked up): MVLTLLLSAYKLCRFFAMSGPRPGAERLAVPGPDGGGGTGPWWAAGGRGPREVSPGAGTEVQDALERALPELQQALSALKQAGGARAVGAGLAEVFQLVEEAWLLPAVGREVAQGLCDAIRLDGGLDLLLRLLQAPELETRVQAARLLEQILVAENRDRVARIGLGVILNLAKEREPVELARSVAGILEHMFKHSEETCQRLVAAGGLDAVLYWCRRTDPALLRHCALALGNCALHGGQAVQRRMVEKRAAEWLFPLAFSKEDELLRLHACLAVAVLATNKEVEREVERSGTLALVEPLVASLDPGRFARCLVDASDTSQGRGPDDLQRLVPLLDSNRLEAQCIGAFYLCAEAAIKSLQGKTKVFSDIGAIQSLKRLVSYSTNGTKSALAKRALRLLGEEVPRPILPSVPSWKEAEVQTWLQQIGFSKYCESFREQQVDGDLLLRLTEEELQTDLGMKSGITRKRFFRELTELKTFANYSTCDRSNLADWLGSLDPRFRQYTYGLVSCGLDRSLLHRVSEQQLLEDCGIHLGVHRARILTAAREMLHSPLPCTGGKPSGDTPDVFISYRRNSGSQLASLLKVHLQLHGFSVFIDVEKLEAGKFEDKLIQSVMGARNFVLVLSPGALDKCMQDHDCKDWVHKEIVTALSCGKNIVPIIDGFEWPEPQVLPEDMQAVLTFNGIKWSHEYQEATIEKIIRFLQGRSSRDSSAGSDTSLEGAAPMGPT

[5] = P. berghei load reduction in hepatocytes – cell-based, HepG2, luciferase luminescence, HepG2 viability, primary screen (AID 624349; in the data active = parasite load remaining mostly below about 12%, no sharp cut-off; inactive = mostly above about 10%;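 also: 100% = mean of DMSO negative control wells on the same plate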); details: P. berghei liver stage in HepG2, luciferase luminescence, concentration not given here; parasite load remaining: stronger effect = lower value; viability: measured here: HepG2 viability without parasites
[6] = galactose survival enhancers in mitochondrial complex I cybrids – cell-based, galactose medium, ATP luminescence, primary screen (AID 1645843;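 active = z-score of at least 1.8 in each of two replicates, scored against plate mean and spread of sample wells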;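 also: positive z means more ATP and so rescue of galactose-driven cybrid death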); details: complex I mutant cybrid cells, 72 h, stronger effect = higher value
[7] = measured here: epithelial PC-3E GFP cell survival
[8] = measured here: mesenchymal TEM4-18 mCherry cell survival
[9] = stronger effect = lower value, cell number ratio, induced over uninduced
[10] = measured here: relative caspase fold change +Dox/-Dox
[11] = measured here: total cells with miR-34 induction, stronger effect = lower value
[12] = measured here: total cells without miR-34 induction
[13] = MELAS cybrid survival, CellTiter-Glo 48 h, stronger effect = higher value
[14] = Rieske KO mouse fibroblast survival, CellTiter-Glo 72 h

| SMILES | red/green cell ratio (normalised) [1] | normalised cell number [1, 7] | normalised cell number [1, 8] | fold change [2, 9] | fold change [2, 10] | cell count [2, 11] | cell count [2, 12] | z-score [3, 13] | z-score [3, 14] | remaining NAD [4] | parasite load remaining [5] | viability [5] | z-score [6] |
| --- | --- | --- | --- | --- | --- | --- | --- | --- | --- | --- | --- | --- | --- |
| CCNC1CN(CCCOC)S(=O)(=O)c2sc(S(N)(=O)=O)cc21 (configuration not stated) | 0.72 (inactive) | 1.22 | 0.87 | 0.853 (inactive) | 0.647 | 8320 | 9750 | -0.247 (inactive) | -0.152 |  |  |  |  |
| CC1CC(OC(=O)C(O)c2ccccc2)CC(C)(C)C1 (configuration not stated) | 1 (inactive) | 1.03 | 1.03 | 0.925 (inactive) and 0.927 (inactive) | 0.697 and 0.603 | 7310 and 7360 | 7900 and 7940 | -0.227 (inactive) | -0.184 | 10 nM (inactive) |  |  |  |
| COC1CC2CCC(C)C(O)(O2)C(=O)C(=O)N2CCCCC2C(=O)OC(C(C)CC2CCC(O)C(OC)C2)CC(=O)C(C)/C=C(\C)C(O)C(OC)C(=O)C(C)CC(C)/C=C/C=C/C=C/1C (configuration not stated) | 1.36 (inactive) | 0.36 | 0.49 | 0.865 (inactive) | 3.67 | 7720 | 8920 |  |  |  | 60.9% (inactive) | 98.1% |  |
| C[C@H](N[C@@H](CCc1ccccc1)C(=O)O)C(=O)N1Cc2ccccc2C[C@H]1C(=O)O | 0.82 (inactive) | 1.1 | 0.91 | 0.868 (inactive) | 0.983 | 8350 | 9630 |  |  | 10 nM (inactive) |  |  |  |
| CC(CCc1ccc(O)cc1)NCC(O)c1ccc(O)cc1 (configuration not stated) | 0.98 (inactive) | 0.86 | 0.84 | 0.934 (inactive) and 0.886 (inactive) | 0.997 and 0.914 | 8460 and 9910 | 9050 and 11200 | 0.268 (inactive) | 0.193 | 10 nM (inactive) | 46.7% (inactive) | 106% | 0.065 (inactive) |
| C=COCC(F)(F)F | 0.85 (inactive) | 1.12 | 0.96 | 0.911 (inactive) | 0.971 | 9000 | 9870 |  |  | 10 nM (inactive) |  |  |  |
| CC(O)(CC(=O)O)CC(=O)O | 1.15 (inactive) | 0.86 | 0.99 | 0.913 (inactive) | 1.16 | 8220 | 9000 |  |  | 10 nM (inactive) |  |  |  |
| CC(C)[C@H](NC(=O)[C@H](CC(=O)O)NC(=O)[C@H](CCCCN)NC(=O)[C@@H](N)CCCN=C(N)N)C(=O)N[C@@H](Cc1ccc(O)cc1)C(=O)O (H-RKDVY-OH) | 0.91 (inactive) | 1.09 | 0.99 | 0.895 (inactive) | 0.732 | 8230 | 9190 |  |  | 10 nM (inactive) |  |  |  |
| C[N+](C)(CCOc1ccccc1)Cc1ccccc1 | 0.65 (inactive) | 1.19 | 0.77 | 0.899 (inactive) and 0.879 (inactive) | 1.23 and 5.07 | 9230 and 11800 | 10300 and 13400 | 0.608 (inactive) | 0.271 | 10 nM (inactive) | 72.5% (inactive) and 56.2% (inactive) | 93.8% and 115% |  |
| O=C(O)C1CSCN1 (configuration not stated) | 0.88 (inactive) | 1.25 | 1.1 | 0.957 (inactive) | 0.618 | 9140 | 9550 |  |  | 10 nM (inactive) |  |  |  |
| CC(=O)C1C(=O)C=C(C)OC1=O (configuration not stated) | 1.08 (inactive) | 0.99 | 1.07 | 0.96 (inactive) | 0.723 | 9120 | 9500 |  |  | 10 nM (inactive) |  |  |  |
| FC(F)(Cl)C(F)(F)Cl | 1.02 (inactive) | 0.91 | 0.93 | 0.926 (inactive) | 0.734 | 9510 | 10300 |  |  | 10 nM (inactive) |  |  |  |
| CC1(C)C(C=C(Cl)Cl)C1C(=O)OCc1cccc(Oc2ccccc2)c1 (configuration not stated) | 0.81 (inactive) | 1.23 | 1 | 0.928 (inactive) | 0.968 | 8290 | 8930 |  |  | 10 nM (inactive) |  |  |  |
| COc1cc(-c2ccc(N=Nc3ccc4c(S(=O)(=O)O)cc(S(=O)(=O)O)c(N)c4c3O)c(OC)c2)ccc1N=Nc1ccc2c(S(=O)(=O)O)cc(S(=O)(=O)O)c(N)c2c1O | 1.11 (inactive) | 1.16 | 1.29 | 0.857 (inactive) | 0.848 | 8930 | 10400 | -1.41 (inactive) | -1.32 |  | 77.2% (inactive) and 55.6% (inactive) | 74.5% and 64.2% |  |
| Cc1nccnc1N1CCCCC1 | 1.12 (inactive) | 0.93 | 1.04 | 0.964 (inactive) | 0.767 | 9440 | 9790 |  |  | 10 nM (inactive) |  |  |  |
| CCC(=O)O[C@H](CC(=O)O)C[N+](C)(C)C | 1.18 (inactive) | 1.03 | 1.22 | 0.986 (inactive) | 0.77 | 8930 | 9060 |  |  | 10 nM (inactive) |  |  |  |
| Cc1cc(-c2ccc(N=Nc3ccc4c(S(=O)(=O)O)cc(S(=O)(=O)O)c(N)c4c3O)c(C)c2)ccc1N=Nc1ccc2c(S(=O)(=O)O)cc(S(=O)(=O)O)c(N)c2c1O | 0.96 (inactive) | 0.99 | 0.95 | 0.905 (inactive) | 0.718 | 8810 | 9740 |  |  | 10 nM (inactive) |  |  |  |
| CO[C@H](C(=O)[C@@H](O)[C@@H](C)O)[C@@H]1Cc2cc3cc(O[C@H]4C[C@@H](O[C@H]5C[C@@H](O)[C@H](O)[C@@H](C)O5)[C@@H](O)[C@@H](C)O4)c(C)c(O)c3c(O)c2C(=O)[C@H]1O[C@H]1C[C@@H](O[C@H]2C[C@@H](O[C@H]3C[C@](C)(O)[C@H](O)[C@@H](C)O3)[C@H](O)[C@@H](C)O2)[C@H](O)[C@@H](C)O1 | 0.96 (inactive) | 0.29 | 0.28 | 0.97 (inactive) | 0.963 | 2240 | 2320 | 7.83 (active) | -1.51 |  | -0.08% (active) | 93% | -1.89 (inactive) |
| CN(C)c1cnccn1 | 1.02 (inactive) | 0.95 | 0.97 | 0.783 (inactive) | 1.07 | 6710 | 8560 |  |  | 10 nM (inactive) |  |  |  |
